Screening results: PubChem, National Center for Advancing Translational Sciences (NCATS)
An excerpt weighted towards active compounds, which were near 1.6% of everything screened.
IMPase Li cell = cell-permeable IMPase inhibitors with lithium potentiation; Potency, µM (titrated, usually from 59.4 µM), for the others: top-dose activity, negative = IMPase inhibition, most hits filed as inhibitors; CHO-M1 cells, IP1 TR-FRET (IP-One), carbachol + lithium; hit rate 0.35% among 210,000;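 further: IP1 builds up when IMPase is blocked and the TR-FRET signal falls; potency means the concentration at half of the fitted maximal effect; plate controls were basal vehicle for no effect and high inhibitor control for full effect; nearly all actives have a fitted effect of over 50% in size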
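IP1 accumulation measured by competitive TR-FRET in lysed CHO-M1 cells after 30 min compound exposure at 37C, with a small lithium addition to potentiate weak responses. Hill-equation AC50 from ratio and donor-channel data.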
HttQ103 aggreg = inhibitors of mutant huntingtin aggregate formation in PC12 cells; PC12 HttQ103-GFP aggregates, Acumen cytometry, 40 h; Potency, µM (highest dose often 46.1 µM), without a hit: at the top dose activity change, negative = inhibition, hits mostly inhibitors; hit rate 1.1% among 220,000; further: potency means the concentration at half of the fitted maximal effect; on the % scale 0 is the no-effect control and ±100 the full control effect; nearly all actives have a fitted effect of over 60% in size
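Inducible Q103 Huntingtin exon 1–GFP PC12 line, 1500 cells/well in phenol red free DMEM with 5% equine and 5% calf serum. Tebufenozide 100 nM induced expression; compounds titrated; aggregates quantified by cytometry.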
LMNA splice mod = changes lamin A minigene splicing in HeLa cells; HeLa LMNA splicing GFP/RFP minigene ratio, 48 h; hit rate 0.01% among 200,000; Potency, µM (titrated, usually from 46.1 µM), inactives show at the highest dose ratio change, negative = inhibition, usual class: inhibitors; active means well fitted inhibition curve with a large enough effect in the signal ratio, with a control signal flat, not every such curve was filed as active; inconclusive means small, poorly fitted or top-dose-only effect, or effect the other way, or a change in a side signal; the % refers to the signal ratio; further: potency means the concentration at half of the fitted maximal effect; on the % scale 0 is the no-effect control and ±100 the full control effect
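Read-out is the ratio of GFP to DsRed2 object intensity, acquired by 488 nm laser-scanning cytometry on HeLa lamin A-EGFP minigene reporter cells. Compound incubation 48 hrs at 37 °C in Opti-MEM with 2% FBS; DMSO 0.5% final.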
HTT cytoprotect = cytoprotection in Huntington HTT-Q103 PC12 cell model. hit rate 0.14% among 230,000. PC12 HTT-Q103 induced, cytoprotection, ATP luminescence, 40 h. AID 1471. Potency, µM (series often up to 56.4 µM), for the others: cytoprotection (ATP increase), most hits filed as activators; further: potency means the concentration at half of the fitted maximal effect; % of control where 0% means no effect; nearly all actives have a fitted effect of over 45% in size
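PC12 cells with ecdysone-inducible HTT exon 1 Q103-GFP, induced with 100 nM tebufenozide and co-treated with library compounds in a dose series (1536-well, 1500 cells/well). Cytoprotection read as ATP content by ATPlite luminescence.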
IMPase cell inh = cell-permeable inhibitors of inositol monophosphatase (IMPase); P97697; CHO-M1 cells, IP1 accumulation, HTRF TR-FRET ratio; inhibition (IP1 accumulation), % at 46.1 µM; 120,000 tested, under 10 active; AID 901; active means well fitted curve in the direction sought with a large enough effect in the signal ratio, not every such curve was filed as active; inconclusive means small, poorly fitted or top-dose-only effect, or a change in a side signal; inactive means no such curve, though single readings can be large or run the other way; the % refers to the signal ratio;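 further: cells stimulated with carbachol in lithium chloride buffer; plate controls were DMSO basal wells for no effect and reference inhibitor wells for full effect; higher means more IMPase inhibition seen as more IP1 and lower FRET ratio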
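Measured: the HTRF emission ratio (665/620 nm) plus the 620 nm donor channel, each fitted to the Hill equation to give AC50. Cells were CHO-M1 given compounds up to 46 uM and a 30 min carbachol stimulation at 37C.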
NPSR antag = neuropeptide S receptor (human) antagonism, cAMP; Q6W5P4; CHO-NPSR cells, cAMP TR-FRET, antagonist mode; AID 1461; Potency, µM (highest dose often 38.3 µM), inactives show at the highest dose activity change, negative = inhibition, actives largely listed as inhibitors; hit rate 1% among 220,000; further: potency means the concentration at half of the fitted maximal effect; on the % scale 0 is the no-effect control and ±100 the full control effect; nearly all actives have a fitted effect of over 50% in size
Target sequence (Q6W5P4 whole entry, looked up): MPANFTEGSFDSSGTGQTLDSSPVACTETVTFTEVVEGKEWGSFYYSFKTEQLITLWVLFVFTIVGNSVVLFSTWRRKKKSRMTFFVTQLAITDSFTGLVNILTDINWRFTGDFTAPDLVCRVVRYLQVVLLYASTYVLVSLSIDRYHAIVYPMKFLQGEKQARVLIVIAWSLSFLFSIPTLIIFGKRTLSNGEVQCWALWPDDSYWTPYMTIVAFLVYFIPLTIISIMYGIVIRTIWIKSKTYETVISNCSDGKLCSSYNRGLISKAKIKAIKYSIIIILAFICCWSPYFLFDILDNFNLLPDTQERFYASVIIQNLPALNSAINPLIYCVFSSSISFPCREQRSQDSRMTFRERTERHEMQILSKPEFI
Active calls of the source: *; ? = inconclusive; / = no result given; ! = a repeat was not active; [ ] = another dose, or the depositor's remark. Unless noted, the call rests on the fitted dose curve; in most records, active means well fitted curve in the direction sought with a large enough effect; inconclusive means small, poorly fitted or top-dose-only effect, or another doubt; inactive means no such curve, though single readings can be large; an effect the other way counts as inactive or inconclusive.

SMILES	IMPase Li cell	HttQ103 aggreg	LMNA splice mod	HTT cytoprotect	IMPase cell inh	NPSR antag
O=C(O)/C=C(/C(=O)O)[C@]12CCN3CC4=CCO[C@@H]5CC(=O)N[C@@H]1[C@H]5[C@H]4C[C@H]32	/	/	/	5%[10 µM]	/	/
C=C1CC2C3C=C(C)C4=CC(=O)CCC4(C)C3CCC2(C)[C@@]1(OC(C)=O)C(C)=O (stereo not given in full)	/	-4%	?	5%	/	/
Cc1cccc(N2CCN(C(=O)c3ccc(NS(=O)(=O)c4c(C)noc4C)cc3)CC2)c1C	20%	20µM*	-27%	8%[10 µM]	2	-19%[46.1 µM]
O=C(C1CCN(S(=O)(=O)c2cccc3nsnc23)CC1)N1CC=C(c2ccccc2)CC1	0%[38.3 µM]	-28%	-5%	-35%	5	-21%[46.1 µM]
Cc1cc(=O)[nH]c(SCCCOc2ccccc2Cl)n1	33%[38.3 µM]	?	-5%	-18%	2	-18%[46.1 µM]
CCOC(=O)c1c(C)n(C)c2ccc(OC)c(NC(=O)CN3CCC(C(=O)OCC)CC3)c12	/	8%[9.22 µM]	/	32%[10 µM]	/	1%[7.67 µM]
CCOC(=O)c1c(-c2cccs2)csc1NC(=O)C(C)(C)C	42%[38.3 µM]	14µM*	?	-73%	1	?
Cc1cc(SCn2nnc3ccccc3c2=O)nc2ccccc12	6%	19%	?	-3%[10 µM]	/	-19%
C[C@@H](C[C@@H](O)[C@H](O)C(C)(C)O)[C@@H]1CC[C@]2(C)C3=CC[C@H]4C(C)(C)C(=O)CC[C@]4(C)[C@H]3CC[C@@]12C	24%	35µM*	-4%	/	/	-55%
CCc1ccc2nc3c(c(C(=O)O)c2c1)CCC3	6%[38.3 µM]	14%	8%	4%[10 µM]	-9	-7%[46.1 µM]
S=c1[nH]nc(Nc2cccc3ccccc23)s1	/	4%[9.22 µM]	/	37%[10 µM]	/	15%
Cc1ccc(S(=O)(=O)NC(C)C(=O)NC2CCCCCC2)cc1 (stereo not given)	8%[38.3 µM]	0.89µM*	6%	-2%[0.074 µM]	12	-7%[46.1 µM]
O=c1cc(-c2ccccc2O)oc2c1ccc1ccccc12	8%	/	/	0.45µM*!	-4	/
CC1=NOC(=O)/C1=C\c1ccc(-c2cccc(Cl)c2)o1	10%[38.3 µM]	?	91%	-93%	3	?
COc1ccc(C(=O)Oc2c(CN3CCOCC3)cc(Cl)c3cccnc23)cc1	44%[38.3 µM]	?	?	-102%	-2	-13%[46.1 µM]
CC(C)(C(=O)O)c1ccc([C@@H](O)CCCN2CCC(C(O)(c3ccccc3)c3ccccc3)CC2)cc1	/	/	/	-4%[1.9 µM]	/	/
CCOC(=O)c1sc(=NC(=O)c2cccc(OC)c2)n(C)c1C	/	11%	?	-13%	1	10µM*
CC(C)(C)NC(=O)C(=O)NNC(=O)c1cccc(F)c1	-3%	0.63µM*	11%[46 µM]	?	/	6%
CCC(C)Cn1c(COc2ccc(OC)cc2)nc2ccccc21 (stereo not given)	/	/	/	/	7	/
CCOC(=O)c1ccc(NC(=O)N2CCN(c3ccccn3)CC2)cc1	3%[38.3 µM]	0.56µM*	-6%	2%	-11	-17%[46.1 µM]
O=[N+]([O-])c1ccc(Sc2n[nH]c(-c3ccc(Cl)cc3Cl)n2)nc1	-16%[38.3 µM]	?	?	0.79µM*	-7	-13%[46.1 µM]
Oc1ccc(Cl)cc1N=Cc1sc2ccccc2c1Cl	-2%	?	/	2.2µM*	/	-16%
CN(CCc1ccc(Cl)c(Cl)c1)CCN1CCCCCC1	-1%	/	/	-28%	12	/
COc1cccc(N2CCN(c3ncnc4c3[nH]c3ccc(F)cc34)CC2C)c1 (stereo not given)	32%[38.3 µM]	6.3µM*	?	-126%	15	2.5µM*
N/C(=N\OC(=O)COc1ccccc1)c1cccnc1	-9%[38.3 µM]	-10%	-10%	32%	2	-4%[46.1 µM]
